KCNH2 3.1 block – inhibitors of human KCNH2 3.1 potassium channel isoform; activity change, % (tested at about 1.8 µM); U2OS KCNH2 3.1, thallium flux FluxOr; active compounds read low; 340,000 compounds, 0.95% hits;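 active = maximum activity change below -70%; inconclusive = maximum activity change from -70% to -50%; inactive = maximum activity change above -50%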;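 note: thallium influx rate constant from kinetic fluorescence after stimulation buffer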
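Kinetic fluorescence (2 min after stimulation buffer) measures Tl+ influx through KCNH2 3.1 expressed by viral transduction in U2OS cells; the rate constant is normalized against DMSO controls serving as positive and negative references.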
TRHR enhancer-1 – allosterically enhances the human TRH receptor | P34981 | TRHR cells, fluo-8 calcium fluorescence, EC20 TRH enhancement | enhancement, % at 2 µM | 360,000 compounds, 0.66% hits | AID 493056; in the data active = enhancement above about 30%
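Enhancer read-out: after compound pinning and an initial kinetic agonist-mode read, an EC20 of TRH (10 nM final) was injected and fluo-8 calcium signal (Ex 480/Em 530) followed at 1 s/cycle for 100 cycles in TRHR-expressing cells.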
TRHR agonist-1 – activates the human TRH receptor; P34981; TRHR cells, calcium flux fluo-8, FDSS agonist mode; 360,000 compounds, 0.18% hits; activation, % at 2 µM; AID 493084; in the data active = activation above about 30%
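In this calcium-flux screen, cells bearing human TRHR are dye-loaded with fluo-8, baselined for 10 cycles, then exposed to library compounds; positive kinetic calcium responses during the agonist phase mark hits, with TRH as control.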
KCNH2 WT inh – inhibitors of human wildtype KCNH2 potassium channel | U2OS, BacMam KCNH2, thallium flux FluxOr; active compounds read low | activity change, % at 1.84 µM | 340,000 compounds, 0.37% hits | AID 720551;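 active = maximum activity change below -70%; inconclusive = maximum activity change between -70% and -50%; inactive = maximum activity change above -50%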
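U2OS cells transduced with wild-type KCNH2 virus are loaded with FluxOr dye for 45 min, and thallium flux is measured in kinetic reads before and after stimulation buffer. Rate constants are normalized to DMSO controls.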
TRPML1 blocker – human mucolipin-1 channel inhibition. Q9GZU1. TRPML1-inducible cells, Ca2+ dye fluorescence, FDSS; active compounds read low; inhibition of EC80 agonist-evoked calcium signal. AID 624415. activity change, negative = inhibition, % (no concentration beside the values). 390,000 compounds, 0.02% hits; in the data active = activity change below about -50%; inconclusive = between about -30% and that limit;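 note: stimulus is agonist 54-4 at its EC80 concentration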
Target sequence (Q9GZU1 whole entry, looked up): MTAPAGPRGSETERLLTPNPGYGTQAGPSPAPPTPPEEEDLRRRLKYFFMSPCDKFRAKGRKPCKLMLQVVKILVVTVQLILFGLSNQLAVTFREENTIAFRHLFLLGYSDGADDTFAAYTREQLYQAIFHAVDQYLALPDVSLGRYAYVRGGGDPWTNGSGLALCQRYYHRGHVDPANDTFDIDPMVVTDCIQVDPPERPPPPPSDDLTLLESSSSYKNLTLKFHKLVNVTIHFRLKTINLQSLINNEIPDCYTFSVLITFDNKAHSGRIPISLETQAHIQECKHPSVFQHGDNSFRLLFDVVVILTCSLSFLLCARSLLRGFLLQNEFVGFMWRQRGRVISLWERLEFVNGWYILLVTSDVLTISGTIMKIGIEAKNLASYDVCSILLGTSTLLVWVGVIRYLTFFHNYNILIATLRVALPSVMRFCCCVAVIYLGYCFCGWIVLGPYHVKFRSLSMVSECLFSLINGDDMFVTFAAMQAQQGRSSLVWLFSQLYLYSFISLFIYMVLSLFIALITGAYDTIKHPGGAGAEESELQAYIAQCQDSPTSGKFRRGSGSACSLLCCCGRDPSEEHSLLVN
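Calcium fluorescence in TRPML1-DL cells induced overnight with Tet: a 110 s read after compound pin addition, then a 110 s antagonist read after challenge with 54-4 at 4 uM final (EC80).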
TRPML1 ag – human mucolipin-1 channel agonism. activation, % (test concentration not listed). Q9GZU1. TRPML1-expressing cells, Ca2+ dye fluorescence, FDSS. 410,000 compounds, 0.12% hits. AID 624414; in the data active = activation above about 50%; inconclusive = mostly about 30% to 49%
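Agonist activity was taken from a 110 s kinetic Ca2+ dye read on the FDSS after pinning compounds onto TRPML1-DL cells. The cells were seeded at 1,500/well with Tet inducer, incubated about 16 h, then dye-loaded at room temperature.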
TRHR enhancer-2 – human TRH receptor allosteric enhancement confirmation; shares compounds with TRHR enhancer-1; AID 493076; activity change, negative = inhibition, % at 46.1 µM; 970 tested, under 10 active; TRH receptor cell assay, enhancer confirmation qHTS;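 note: compound effect scored on response to added TRH at EC20 of 10 nM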
TRHR agonist-2 – human TRH receptor agonism confirmation; shares compounds with TRHR enhancer-1; TRHR-expressing cells, agonist activation read-out; Potency, µM (highest dose often 46.1 µM), actives largely listed as activators; 970 compounds, 8% hits; AID 493078; note: nearly all actives have a fitted effect of over 75% in size
Numbers stand for hits; – = inactive; ? = inconclusive; · = not tested or not shown; ! = a repeat was not active. Shown are actives, neighbours in structure and some others; about 1.7% of the full set was active somewhere. Unless noted, calls come from the whole dose curve; as a rule, active = well fitted curve in the direction sought with a large enough effect; inconclusive = small, poorly fitted or top-dose-only effect, or another doubt; inactive = no such curve, though single readings can be large; an effect the other way counts as inactive or inconclusive.

SMILES	KCNH2 3.1 block	TRHR enhancer-1	TRHR agonist-1	KCNH2 WT inh	TRPML1 blocker	TRPML1 ag	TRHR enhancer-2	TRHR agonist-2
CCC(C)N1CC(=O)N2C(c3ccc(OC)cc3OC)c3[nH]c4ccccc4c3C[C@H]2C1=O (some centres undefined)	–	75.0	–	–	–	–	–	–
Brc1cc2c(cc1CSc1ncccn1)OCO2	–	46.5	–	–	–	–	–	–
C=CCC(CC)C(=O)NC(=O)N1CCCc2ccccc21 (centres undefined)	–	42.1	–	–	–	–	–	–
CCCCc1c(O)nc(SCC(=O)NCCc2ccc(OC)c(OC)c2)[nH]c1=O	–	41.4	–	–	–	–	–	–
Fc1ccccc1CNCCC(Cc1ccccc1)c1ccc2c(c1)OCO2 (centres undefined)	–	–	–	–	–	–	·	·
COc1cc(CN(C2CCCCC2C)S(=O)(=O)c2ccc(S(=O)(=O)NC3CC3)cc2)cc(OC)c1OC (centres undefined)	–	–	–	–	–	–	·	·
O=C(NCc1cn(-c2ccccc2)nc1-c1ccccc1)c1ccc([N+](=O)[O-])cc1	–	43.9	–	–	–	–	–	–
Cn1c2cc(Br)sc2c2cnn(Cc3ccccc3F)c(=O)c21	·	–	–	·	·	·	·	·
CC(C)(C)C(=O)Nc1ccnc(-c2cccnc2)n1	·	–	–	·	·	·	·	·
CC1CCCC(NC(=O)C2c3ccccc3C(=O)N2Cc2cccs2)C1C (centres undefined)	–	44	–	–	–	–	–	–
COc1ccc(-c2cc(C(F)F)nc(-n3nc(C)cc3C)n2)cc1	–	53.1	–	–	–	–	–	–
COc1cc(-c2oc3cc(O)cc(O)c3c(=O)c2O)ccc1O	·	·	·	·	–	–	·	·
Cc1nc2ccc(S(=O)(=O)N(CC(=O)Nc3cccc(F)c3)Cc3ccccc3)cc2s1	·	–	–	·	–	–	·	·
Brc1ccc(/C=N/Nc2ccc3ccccc3n2)cc1	–	51	–	–	–	–	–	–
COc1ccc(CCNC(=O)CSc2nc(C)nc3c2c(=O)n(C)c(=O)n3C)cc1OC	–	45.3	–	–	–	–	–	–
C=CCOc1ccc(C2C(C(=O)c3ccco3)=C(O)C(=O)N2c2nnc(C)s2)cc1 (centres undefined)	–	–	40.2	–	–	–	–	–
COc1nc(-c2ccccc2)ccc1-c1noc(-c2cccnc2)n1	–	46	–	–	–	–	–	–
COc1cc(/C=C2\SC(=N)N(c3ccc4c(c3)OCO4)C2=O)cc(OC)c1O	–	–	44.6	–	–	–	–	?
Cc1cccc(-c2cc3c(nn2)-c2ccccc2C3=O)c1	–	–	–	–	–	–	·	·
CCOC(=O)Cn1c(=O)c(F)cn(Cc2ccc(OC)c([N+](=O)[O-])c2)c1=O	–	67	–	–	–	–	–	–
O=C(Cc1ccc(OCC2CCCCC2)cc1)NO	·	·	·	·	·	–	·	·
CCOC(=O)C1CC2=C(CC(C)(C)CC2=O)N(CCOC)C1=O (centres undefined)	–	·	·	–	–	–	·	·
COc1cccc(NC(=O)CCN2CCOCC2)c1	–	62.5	–	–	–	–	–	–
CN(C)c1ccc(C=Cc2nccc3ccccc23)cc1	·	·	·	·	·	–	·	·
O=C(N=C1SC2CS(=O)(=O)CC2N1CCc1ccccc1)C1CCCCC1 (centres undefined)	–	–	–	–	–	–	·	·
SMILES	KCNH2 3.1 block	TRHR enhancer-1	TRHR agonist-1	KCNH2 WT inh	TRPML1 blocker	TRPML1 ag	TRHR enhancer-2	TRHR agonist-2
CN(C)c1ccc(C(C(=O)NCC2CCCO2)N(C(=O)c2snc(C(N)=O)c2N)c2ccc3c(c2)OCO3)cc1 (centres undefined)	–	53.5	–	–	–	–	–	–
Cc1ccnc(NC(=O)CCC(=O)N(Cc2ccco2)C(C(=O)NC(C)C)c2ccc(F)cc2)c1 (centres undefined)	–	43.4	–	–	–	–	–	–
Nc1ccc(/C=C/C(=O)c2cccs2)cc1	–	–	52	–	–	–	?	21µM
Cn1c(C(=O)N2CCC(C(N)=O)CC2)cc2cc(Cl)ccc21	–	56.7	–	–	–	–	–	–
CCc1ccc(CNC(=O)CSc2cc(=O)n(CC)c3ccccc23)cc1	·	–	–	·	–	–	·	·
O=C(Nc1ccccc1)C(=O)c1c[nH]c2ccccc12	–	49.7	–	–	–	–	–	–
O=C(O)c1sc2cc(C(F)(F)F)cnc2c1-c1ccccn1	–	–	–	–	–	–	·	·
Oc1c(C=C2N=c3ccccc3=N2)sc(=S)n1C1CCCCC1	–	41.2!	–	–	–	–	–	–
Cc1ccc(C2C(C#N)=C(N)Oc3cc(N)ccc32)cc1 (centres undefined)	–	–	–	–	·	·	·	·
COCCNC(=O)C(c1ccc(OC)cc1)N(C(=O)Cn1nnc2ccccc21)c1cccnc1 (centres undefined)	–	42.2	–	–	–	–	–	–
Cc1nnc(NC(=O)c2cccc(S(=O)(=O)N3CCN(C)CC3)c2)s1	–	–	–	–	–	–	·	·
COc1ncnc2c1ncn2CCCNCc1ccc(C)o1	–	·	·	–	–	–	·	·
CCOc1ccc2nc(N3CCN(C(=O)CS(=O)(=O)c4ccc(F)cc4)CC3)sc2c1	·	–	–	·	–	–	·	·
Cc1[nH]nc2c1C1(C(=O)Nc3ccc([N+](=O)[O-])cc31)C(C#N)=C(N)O2 (centres undefined)	–	116	–	–	–	–	–	–
c1ccc(-c2ccncn2)cc1	–	·	·	–	–	–	·	·
O=C(CSc1nc2c([nH]c3ccccc32)c(=O)n1-c1ccccc1)Nc1ccc2c(c1)OCCO2	·	–	–	·	–	–	·	·
CN1CCN(c2ccccc2NC(=O)c2cccc([N+](=O)[O-])c2)CC1	–	–	–	–	–	–	·	·
CCOC(=O)c1[nH]c(=O)[nH]c1CNc1ccccc1C#N	–	–	–	–	–	–	·	·
